Bioassay records deposited in PubChem by National Center for Advancing Translational Sciences (NCATS).
DT40 TDP1 no CPT = qHTS for Inhibitors of human tyrosyl-DNA phosphodiesterase 1 (TDP1): qHTS in cells in absence of CPT; DT40 Tdp1-/- hTDP1 cells, no CPT, ATP luminescence, 48 h; Potency, µM (highest dose often 46.2 µM), hits mostly inhibitors; actives 15% (n = 420,000); AID 686978, 2013; further: nearly all actives have a fitted effect of over 55% in size
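Growth of hTDP1-complemented DT40 Tdp1-knockout cells is measured by ATP luminescence after at least 48 hr compound exposure at 37 °C, with DMSO substituting for the 20 nM CPT used in the parallel screen.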
KB-V1 cytotox = kills drug-selected multidrug resistant KB-V1 cells; AID 1347076; actives 3.4% (n = 400,000); Potency, µM (titrated, usually from 46.1 µM), most hits filed as cytotoxic; KB-V1 MDR cells viability, CellTiter-Glo, 72 h; further: nearly all actives have a fitted effect of over 60% in size
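KB-V1, DMEM (no phenol red) + 10% FBS; cpd pin-transferred, titration series; 72 h, 37 degrees C; CellTiter-Glo, luminescence. Data normalized, curve-fit.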
HT1080 IDH1KD tx = toxicity to HT-1080 IDH1 knockdown cells (counter line) | actives 2% (n = 360,000) | HT-1080 IDH1 knockdown viability, ATP luminescence, 48 h | AID 686971 | Potency, µM (doses to about 46.1 µM), most hits filed as cytotoxic
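Viability of IDH1-knockdown HT-1080 fibrosarcoma cells was assessed by CellTiter-Glo after 48 h at 37 °C with titrated compound; concentration-effect curves were classified by fit quality and response size.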
HT1080NT lethal = kills 2HG-producing HT-1080-NT fibrosarcoma cells. actives 1.6% (n = 360,000). Potency, µM (titrated, usually from 46.1 µM), hits mostly cytotoxic. HT-1080-NT fibrosarcoma viability, CellTiter-Glo ATP luminescence, 48 h;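 further: NT is the 2HG producing partner of a matched IDH1 knockdown line; nearly all actives have a fitted effect of over 55% in size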
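Fibrosarcoma NT cells, 750 per well in 5% FBS RPMI, were exposed to compound for 48 hours. Viability: CellTiter-Glo luminescence.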
DT40 TDP1 CPT = DT40-hTDP1 cell growth loss with CPT; Potency, µM (doses to about 46.2 µM), most hits filed as inhibitors; actives 12% (n = 420,000); chicken DT40 Tdp1-/-;hTDP1 cells + 20 nM CPT, ATP luminescence, 48 h; further: nearly all actives have a fitted effect of over 55% in size
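Cell growth measured by CellTiter-Glo luminescence after a minimum 48 h, 37 C compound exposure with 20 nM CPT in Tdp1-knockout DT40 cells stably expressing hTDP1, seeded 400/well; qHTS titration format.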
KB-3-1 tox = kills parental KB-3-1 adenocarcinoma cells; KB-3-1 viability, CellTiter-Glo ATP luminescence, 72 h; Potency, µM (doses to about 46.1 µM), most hits filed as cytotoxic; actives 1.4% (n = 400,000); AID 1347075; further: nearly all actives have a fitted effect of over 60% in size
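Cytotoxicity measured as CellTiter-Glo luminescence after 72 h at 37 C. Compound titrations were pinned onto drug-naive KB-3-1 parental adenocarcinoma cells grown in DMEM with 10% FBS, and normalized data fitted to concentration-response curves.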
Hits are given with their value; 0 = inactive; ? = inconclusive; - = not tested or not shown. Sampled rows, rich in hits. Any-hit rate of the full collection: about 19%. The call rests on the fitted dose curve; in most records, active means well fitted curve in the direction sought with a large enough effect; inconclusive means small, poorly fitted or top-dose-only effect, or another doubt; inactive means no such curve, though single readings can be large; an effect the other way counts as inactive or inconclusive.

SMILES	DT40 TDP1 no CPT	KB-V1 cytotox	HT1080 IDH1KD tx	HT1080NT lethal	DT40 TDP1 CPT	KB-3-1 tox
Cc1ccc(-c2nc(=S)c3c(n2Cc2ccco2)CC(C)(C)OC3)cc1	23.1µM	0	0	0	16.4µM	0
COc1cc(OC)cc(C(=O)Nn2cc(C(=O)N3CCN(C)CC3)c3ccccc3c2=O)c1	0	0	0	0	0	0
CN(C)CCCNc1cc(-c2ccccc2)nc2cc(-c3cccc(F)c3)nn12	7.3µM	?	?	?	?	?
COc1ccc(OC)c(C(=O)CCCCC(=O)c2cc(OC)ccc2OC)c1	18µM	?	0	0	?	0
CSCCC(NC(=O)COc1cccc2ccccc12)C(=O)O (configuration not stated)	0	0	0	0	0	0
COc1cc(CNCc2ccc(OC)cc2OC)cc(OC)c1	21µM	?	0	0	?	0
ClCc1cc2ccccc2nc1Cl	8.2µM	0	0	0	10µM	0
C=CCn1cnc2c(c1=O)c1nc3ccccc3nc1n2/N=C/c1cc(OC)c(OC)c(OC)c1	3.3µM	?	?	?	4.1µM	0
COc1ccc(Cl)cc1NC(=O)Cn1nc(C(F)(F)F)c2c1CCCC2	?	0	-	-	?	0
CC(C)CNC(=O)C1(C)CCCN1C(=O)Cc1cccc2ccccc12 (configuration not stated)	8.2µM	0	0	0	9.2µM	0
CCOC(=O)C1CCN(C(=O)c2cccc(S(=O)(=O)N3CCc4ccccc43)c2)CC1	?	0	0	0	?	0
O=C(c1ccc(CNS(=O)(=O)c2ccc(Br)cc2)cc1)N1CCCCCC1	?	?	0	0	23.1µM	0
COc1ccc(NC(=O)Cc2coc3cc(C)ccc23)cc1S(=O)(=O)N1CCOCC1	?	18µM	0	0	0	0
OC(CN1CCN(c2ccccc2)CC1)c1ccc2c(c1)CCN2 (configuration not stated)	0	0	0	0	0	0
CC(=O)c1ccc(N2CCN(C(=O)c3cc4c(s3)CCCC4)CC2)cc1	?	0	0	0	23.1µM	?
Cn1c(-c2ccccn2)[n+](C)c2ccccc21	0	0	0	0	0	0
CC(=O)OCCCNc1cc(Sc2ccc(C)cc2)c2nonc2c1[N+](=O)[O-]	3.3µM	0	0	0	2.9µM	?
CSCCC(NS(=O)(=O)c1ccc(C)cc1)C(=O)NC1CCCCC1 (configuration not stated)	0	0	0	0	0	0
CCOC(=O)COc1nc(OC)nc(N2CCOCC2)n1	0	0	0	0	0	0
CCn1c(SCC(=O)NC2CCCCC2C)nnc1-c1ccc(OC)cc1 (configuration not stated)	0	2.6µM	0	0	?	0
c1cncc(-c2nc(NCc3cccs3)c3ccccc3n2)c1	?	?	0	0	?	0
c1ccc(COc2cccc(CN3CCc4ccccc4C3)c2)cc1	0	0	0	0	0	0
Cc1cccc(N2C(=O)c3cccc4c(N(C)CCO)ccc(c34)C2=O)c1	18µM	?	0	0	?	0
COc1ccc(OCC(O)Cn2c(NCCO)nc3c2c(=O)n(C)c(=O)n3C)cc1 (configuration not stated)	10.3µM	-	-	-	9.2µM	-
Cc1ccc(Nc2nnc(-c3ccc(C)c(S(N)(=O)=O)c3)c3ccccc23)cc1	-	0	-	-	-	0
CC(C)C(OC(=O)c1cccs1)C(=O)NCc1ccc2c(c1)OCO2 (configuration not stated)	0	0	0	0	0	0
CCc1nc2ccc(C(=O)Nc3ccc4c(c3)OCC(=O)N4)cn2c1N(CC)Cc1cccc(Br)c1	0	0	0	?	18µM	0
COc1cc2c(C#Cc3cccnc3)c(-c3ccsc3)oc(=O)c2cc1OC	?	0	0	0	?	0
